We go through 88 compounds from PubChem BioAssay AID588549 (Broad Institute, 2011).

In all, about 360,000 compounds went through this assay and about 780 (0.22%) were called active. No stated cut-off is given here; in the data, active means inhibition above about 8.5% (passing the limit was not always enough); inconclusive means no clear call, values can overlap the other calls. The entries come from a sample that favours actives as a whole.

For the experiment, the system named is Mycobacterium tuberculosis FadD28 fatty-acid-AMP ligase. The experiment can be described thus: inhibitors of FadD28 bisubstrate probe binding, primary screen, biochemical, fluorescence polarization, single point (AID 588549). To be noted: at 12.5 µM, hits give high values. In general terms: In fluorescence polarisation assays a small probe gives low polarisation when free and higher when bound to something large.
Take `CN(C(=O)CN1C(=O)CCSc2ccc(S(=O)(=O)N3CCCC3)cc21)c1ccccc1`: the inhibition (commonly the relative decrease from the control value, in per cent) is -0.827% (inactive).

In the case of `Cc1sc2ncnc(SCC(=O)NC3CCS(=O)(=O)C3)c2c1C` (stereo not drawn), the inhibition was -1.04% (inactive). As for `Cc1ccc(N(Cc2ccc(C(=O)Nc3ccccc3C(=O)NCc3ccco3)cc2)S(C)(=O)=O)cc1C`, the figure is -1.65% (inactive). As for `CC(=O)Nc1cccc(/C(C)=N/NC(=O)c2c(-c3ccccc3Cl)noc2C)c1`, the figure is -2.25% (inactive); as for `COc1cc2c(C(=O)O)c(C)n(C)c2c2ccccc12`, 2.25% (inactive); as for `COc1ccccc1CCCNC(=O)C1CCC(=O)N(CCN2CCOCC2)C1` (stereo not drawn), -0.246% (inactive).

Turning to `COC(=O)C1CCN(C(=O)c2ccc3oc(Cc4ccc(Cl)cc4)nc3c2)CC1`, the inhibition is -0.812% (inactive). As for `CCOC(=O)C(CC)/C(C)=N\NC(=O)c1cccc(C)c1` (stereo not drawn), the figure is -0.964% (inactive).

With `CC[C@]1(C(=O)OC)[C@H]2C(=O)N(Cc3ccccc3)C(=O)[C@H]2[C@H]2CN=C(SCc3ccc(C#N)cc3)N21`, the inhibition was -7.96% (inactive).

As to `O=C(Cn1ccc([N+](=O)[O-])n1)NCc1cccs1`, the inhibition was -2.06% (inactive). As for `COc1cccc(C2CC(c3ccccc3)=NN2S(=O)(=O)c2ccccc2)c1OC` (stereo not drawn), the figure is 9.71% (active).

For `COc1cc(-c2nnn(CC(=O)NCc3ccccc3)n2)cc(OC)c1OC`, the inhibition is 0.0025% (inactive). Then `COCCNC(=O)CCCn1c(=O)c2ccccc2n(Cc2cccc([N+](=O)[O-])c2)c1=O`, with -2.03% (inactive); and `Cc1nc(NC(=O)CN(C)S(=O)(=O)c2ccc(Cl)cc2)sc1C`, with 0.291% (inactive). As for `CC/C(=N\NC(=O)c1ccccc1O)c1c(O)n(Cc2ccccc2)c(=O)[nH]c1=O`, the figure is 17.8% (active); as for `Cc1cc(OCC(=O)N2CCN(c3ncccn3)CC2)ccc1Cl`, -3.44% (inactive); as for `COCCN1Cc2cccc(C(=O)Nc3ccccc3OC)c2C1=O`, -3.48% (inactive). As for `O=C1NC(=O)N(c2ccccc2)C(=O)/C1=C/c1ccc([N+](=O)[O-])s1`, the figure is 25.4% (active); as for `O=C(NCCc1ccco1)c1ccc(OCc2cn3ccccc3n2)cc1`, -3.83% (inactive). As for `Cc1cc(-c2ccc(C)c(S(=O)(=O)Nc3ccc(S(N)(=O)=O)cc3)c2)on1`, the inhibition was 14.4% (active). As for `COc1cccc(/C=N/Nc2ccc(S(=O)(=O)Nc3ccccc3C(=O)O)cc2[N+](=O)[O-])c1O`, the figure is 35.4% (active); as for `CC1CCN(c2ccc(C(=O)Nc3nnc(C4CC4)s3)cc2[N+](=O)[O-])CC1`, -1.32% (inactive); as for `COCCCn1c(-c2cccs2)nc2nc3ccccc3nc21`, -0.0615% (inactive). On to `COc1cc(C(O)c2nc(-c3cnn(C)c3)cs2)ccc1F` (stereo not drawn), for which the inhibition is -2.58% (inactive). For `COc1cccc2c(C)c(C(=O)O)[nH]c12`, the inhibition was 15.1% (active). For `CC(C)CNC(=O)C(=O)NCC(c1ccc2c(c1)OCO2)N1CCOCC1` (stereo not drawn), the inhibition was -1.64% (inactive).

For the compound `O=C(Nc1cccc(-c2cccc(Cl)c2)c1)C1CCN(C2CCC2)CC1`, the inhibition is -25.6% (inactive).

On to `NNC(=O)COc1ccc(C2SCCS2)cc1`, for which the inhibition is -1.11% (inactive). Then `COc1ccc(C(=O)Nc2ccnn2C2CCN(Cc3ccncc3)CC2)cc1`, with -2.54% (inactive); and `OCc1ccc(-c2ccccc2)c(-c2ccccc2)c1`, with -0.325% (inactive); and `COCCNC(=O)Nc1ccc2nc(-c3ccco3)c(-c3ccco3)nc2c1`, with 20.8% (active). As for `CCOC(=O)c1ccccc1N1C(=O)C2Sc3[nH]c(=O)sc3C(/C=C/c3ccccc3)C2C1=O` (stereo not drawn), the figure is 0.286% (inactive); as for `Cc1ccc(CNC(=O)CCNS(=O)(=O)c2cccc3nonc23)cc1`, 0.736% (inactive).

As to `COC(=O)C1=C(C)N(C(C)c2ccccc2)C(=O)/C1=C\c1ccco1` (stereo not drawn), the inhibition is -2.87% (inactive).

Consider `O=C(O)c1[nH]c2ccccc2c1C(c1cccc(O)c1)c1c(C(=O)O)[nH]c2ccccc12`, for which the inhibition is 28.9% (active). Consider `CCN1CC(CN(C)Cc2nc(-c3ccc(Cl)cc3)no2)CC1=O` (stereo not drawn), for which the inhibition was -0.366% (inactive). On to `O=C(CSc1nc2ccccc2o1)N1CCN(c2ccc(Cl)cc2)CC1`, for which the inhibition was 1.06% (inactive).

On to `COc1ccc(N2C(=O)/C(=C/c3ccco3)C(=O)NC2=S)cc1`, for which the inhibition was 32.5% (active).

For `CC/C(=N\NC(=O)c1ccccc1Cl)c1ccc(Br)s1`, the inhibition is -2.73% (inactive). On to `O=C(O)c1ccc(N/N=C/c2ccc3ncccc3c2)cc1`, for which the inhibition was -1.11% (inactive).

Consider `Cc1ccc(S(=O)(=O)N2CCOCC2)cc1NC(=O)CSc1nnc(N)s1`, for which the inhibition was 1.4% (inactive). As for `CCCC(=O)Nc1ccc2c(c1)nc1n2CCSC1`, the figure is -0.77% (inactive).

With `Oc1c(Cl)cc(Cl)c(Cl)c1Cc1c(O)c(Cl)cc(Cl)c1Cl`, the inhibition is 65.8% (active). As for `c1ccc(CCN2CN=C(Nc3nc4ccccc4o3)NC2)cc1`, the figure is -1.13% (inactive). Then `CC(=O)Nc1ccc(S(=O)(=O)NCCC(=O)N2CCN(c3ccccc3Cl)CC2)cc1`, with -0.39% (inactive); and `CCOc1ccc(CN(C)C(=O)c2ccc(=O)[nH]c2)cc1`, with -0.407% (inactive); and `COC(=O)CCCCC1=CCC2C(=O)C=C(O)C2C1` (stereo not drawn), with -1.93% (inactive). Then `COc1ccc(NC(=O)CN(C)C(=O)c2cccc(S(=O)(=O)N3CCN(c4ccccc4)CC3)c2)cc1`, with -1.23% (inactive); and `Cc1ccc(S(=O)(=O)N2C[C@H]3C(=O)C[C@@H](c4cccc5ccccc45)N(S(=O)(=O)c4ccc(C)cc4)[C@H]3C[C@H]2c2ccc(Cl)cc2)cc1`, with -2.51% (inactive). For `CCC(=O)Nc1nnc(S(=O)(=O)N(CC(C)C)c2ccccc2)s1`, the inhibition is -1.99% (inactive). As for `C=CC(=O)OCCOCCOCCOCCOC(=O)C=C`, the figure is -2.6% (inactive); as for `CCCCN=C1N/C(=C\c2ccco2)C(=O)N1c1ccccc1`, -0.549% (inactive); as for `Cc1nn(C)c(Cl)c1CN1CCC(n2nccc2NC(=O)C2CCCC2)CC1`, 1.24% (inactive). For the compound `O=[N+]([O-])c1cc(Cl)cc(/C=N/NC(=S)Nc2cc(S(=O)(=O)N3CCOCC3)ccc2Cl)c1O`, the inhibition was 22.5% (active). `N#C/C(=C/c1ccc(N2CCCCC2)o1)C(=O)NCCc1c[nH]c2ccccc12`: the inhibition is -1.59% (inactive). Then `COc1cc(O)c2c(=O)c3c(O)c(O)ccc3oc2c1OC`, with -0.783% (inactive).

Regarding `COc1ccc(S(=O)(=O)NC(=O)C2(C)CCN2C(=O)COc2ccc(Cl)cc2)cc1` (stereo not drawn), the inhibition was -5.43% (inactive). As for `CCCS(=O)(=O)Nc1c(C(=O)O)[nH]c2ccccc12`, the figure is 1.47% (inactive). As for `COCCN(C(=O)c1ccccc1F)c1c(N)n(Cc2ccccc2)c(=O)[nH]c1=O`, the figure is -1.47% (inactive); as for `Cc1ccc(-c2csc(NCCc3nc4cc(Cl)c(Cl)cc4n3CCOCCO)n2)cc1`, -0.743% (inactive); as for `O=C(O)C(c1ccccc1)N1C(=O)/C(=C\c2ccc(-c3cccc(Cl)c3)o2)SC1=S` (stereo not drawn), 13% (active).

Regarding `CCN(CC)C(=O)C1=C(C)N(Cc2ccc(F)cc2)C(=O)C(CC(=O)NC2CCCC2)C1` (stereo not drawn), the inhibition is -3.83% (inactive). As for `Cc1cc(-c2ccc(C)c(S(=O)(=O)NC(C)Cc3ccco3)c2)on1` (stereo not drawn), the figure is -1.87% (inactive). As for `COc1ccc(Cl)cc1NC(=O)CN(C)C(=O)c1cn(-c2ccccc2)nc1-c1cccs1`, the figure is -1.26% (inactive). Then `Cc1ccc(C)c2c1cc(C)c1nnc(SCC(=O)Nc3cccc(C(=O)O)c3)n12`, with -2.19% (inactive); and `CCn1cc(/C=C(\NC(=O)c2ccc(C)cc2)C(=O)NCCN2CCOCC2)c2ccccc21`, with 1.23% (inactive); and `CCCN(C(=O)c1nc2nccc(C)n2n1)c1c(N)n(Cc2ccccc2)c(=O)[nH]c1=O`, with 0.906% (inactive).

Regarding `Cn1c(=O)n(CCc2ccccc2)c(=O)c2c1nc1n2CCCN1c1ccccc1`, the inhibition was -3.89% (inactive). As for `CCc1ccc(-c2cc(C)no2)cc1S(=O)(=O)NCCc1ccc(S(N)(=O)=O)cc1`, the figure is -1.2% (inactive); as for `Cc1nn(Cc2ccccc2)c(C)c1C(=O)N1CCN(CC(=O)Nc2ccccc2Cl)CC1`, -3.56% (inactive); as for `Cc1ccc(/C([O-])=C(/C(=S)NCc2ccco2)[n+]2ccccc2)cc1[N+](=O)[O-]`, 1.32% (inactive). As for `CC(C(=O)Nc1ccc(F)c(F)c1F)N1CCCCCC1` (stereo not drawn), the figure is -6.4% (inactive); as for `CC12CCC(=O)N1C(C(=O)Nc1ccc(F)c(F)c1F)CS2` (stereo not drawn), -2.85% (inactive); as for `COc1cc(CCC(=O)Nc2ccncc2Cl)cc(OC)c1OC`, -0.965% (inactive). As for `COC(=O)[C@H](C(C)C)n1c(C)c(C(C)=O)c(C(C)=O)c1C`, the inhibition was -1.13% (inactive). Take `COCCNC(=O)c1ccc2nc(Cc3ccc(OC)c(OC)c3)oc2c1`: the inhibition was -2.89% (inactive). As for `COc1cc(/C=C2/C(=O)NN(c3cccc(Cl)c3)C2=O)cc(Br)c1O`, the figure is 14.2% (active); as for `Cc1ccc(S(=O)(=O)N(C)c2ccc(OCC(=O)OCc3ccc(C#N)cc3)cc2)cc1`, -1.59% (inactive).

Turning to `COc1ccccc1NC(=O)CSc1nnc(Cn2nnc(-c3ccccc3)n2)n1-c1ccccc1`, the inhibition was -2.49% (inactive). In the case of `O=Nc1c(O)cc(O)c2ccccc12`, the inhibition was -1.75% (inactive). Then `CC(=O)c1c(N2CCN(c3ccc(F)cc3)CC2)nc(=S)n(-c2ccccc2)c1C`, with -1.67% (inactive); and `C=CCn1c(SCc2cc(C(=O)OC)c(C)o2)nnc1-c1ccncc1`, with -3.43% (inactive); and `O=C(Cn1nnc(-c2ccccc2)n1)N/N=C/c1ccc(-c2ccc(Cl)cc2)o1`, with -1.53% (inactive). As for `N#Cc1ccc(C(=O)OCC(=O)NC(=O)NC2CCCCC2)cc1`, the figure is -1.55% (inactive); as for `COC(=O)C1CC2=C(CC(C)(C)CC2=O)N(c2ccccc2)C1=O` (stereo not drawn), 1.35% (inactive). As for `O=C(OCC(=O)N1CCN(c2ccccc2)CC1)c1ccc([N+](=O)[O-])s1`, the figure is 0.124% (inactive).

On to `CN1C(=O)CC(c2ccccc2)C1=O` (stereo not drawn), for which the inhibition is -1.61% (inactive).

As to `O=S(=O)(Nc1ccc2nc(-c3ccco3)[nH]c2c1)c1ccccc1`, the inhibition is -2.01% (inactive).
